Tests used:
Assay in all cases: log2 ratio of Biotin-Ahx-Ub-VS probe labelling (fragment/DMSO); higher = less target engagement (more negative = stronger competition), active = hit call of the paper (q ≤ 0.05, log2 ratio ≤ -1)
Conditions in all cases: compound concentration: 200 uM; treatment time: 3 h
UniProt O00507 = target: UniProt O00507
Method in brief: (§1)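 Labelling with Biotin-Ahx-Ub-VS (0.5 µM final, 1 h) followed a 3 h triplicate treatment of HEK293T lysate (495 µg per sample, Tris/CHAPS/IGEPAL buffer with protease inhibitors) with fragment at 200 µM or vehicle. Labelled DUBs were NeutrAvidin-enriched, digested with LysC and trypsin, and run by diaPASEF LC-MS/MS. The values, average log2 fragment/vehicle ratios by unpaired t-test, come from global-median-normalised Spectronaut label-free quantities. Proteins with ≥2 unique peptides were used.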

UniProt P51784 = target: UniProt P51784
Sequence of UniProt P51784 (P51784 whole entry): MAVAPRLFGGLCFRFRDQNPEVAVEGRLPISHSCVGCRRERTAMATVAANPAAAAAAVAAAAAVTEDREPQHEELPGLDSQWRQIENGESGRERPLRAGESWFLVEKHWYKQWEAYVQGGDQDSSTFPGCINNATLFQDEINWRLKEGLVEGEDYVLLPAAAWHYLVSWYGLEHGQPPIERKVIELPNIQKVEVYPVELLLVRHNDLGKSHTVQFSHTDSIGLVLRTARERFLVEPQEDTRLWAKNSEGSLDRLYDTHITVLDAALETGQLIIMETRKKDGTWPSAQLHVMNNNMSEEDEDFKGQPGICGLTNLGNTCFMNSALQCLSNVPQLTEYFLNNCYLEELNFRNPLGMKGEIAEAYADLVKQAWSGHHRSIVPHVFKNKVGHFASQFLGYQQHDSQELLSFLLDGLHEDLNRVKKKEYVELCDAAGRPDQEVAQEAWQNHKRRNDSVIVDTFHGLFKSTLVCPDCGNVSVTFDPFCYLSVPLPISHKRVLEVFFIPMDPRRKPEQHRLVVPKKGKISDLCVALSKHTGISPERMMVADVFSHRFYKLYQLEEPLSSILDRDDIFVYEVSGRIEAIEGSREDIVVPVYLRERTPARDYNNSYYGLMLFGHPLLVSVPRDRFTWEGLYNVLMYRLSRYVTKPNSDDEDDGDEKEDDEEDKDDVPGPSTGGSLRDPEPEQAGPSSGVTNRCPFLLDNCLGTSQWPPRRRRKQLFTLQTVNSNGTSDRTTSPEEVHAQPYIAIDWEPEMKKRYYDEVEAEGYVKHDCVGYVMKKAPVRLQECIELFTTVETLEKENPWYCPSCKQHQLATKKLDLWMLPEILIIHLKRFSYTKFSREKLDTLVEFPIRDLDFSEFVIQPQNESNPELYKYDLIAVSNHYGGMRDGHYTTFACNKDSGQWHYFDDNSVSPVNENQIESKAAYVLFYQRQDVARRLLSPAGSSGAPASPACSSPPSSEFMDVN
Method in brief: as §1

UniProt Q5T2D3 = target: T1, UniProt Q5T2D3
T1 sequence (whole entry): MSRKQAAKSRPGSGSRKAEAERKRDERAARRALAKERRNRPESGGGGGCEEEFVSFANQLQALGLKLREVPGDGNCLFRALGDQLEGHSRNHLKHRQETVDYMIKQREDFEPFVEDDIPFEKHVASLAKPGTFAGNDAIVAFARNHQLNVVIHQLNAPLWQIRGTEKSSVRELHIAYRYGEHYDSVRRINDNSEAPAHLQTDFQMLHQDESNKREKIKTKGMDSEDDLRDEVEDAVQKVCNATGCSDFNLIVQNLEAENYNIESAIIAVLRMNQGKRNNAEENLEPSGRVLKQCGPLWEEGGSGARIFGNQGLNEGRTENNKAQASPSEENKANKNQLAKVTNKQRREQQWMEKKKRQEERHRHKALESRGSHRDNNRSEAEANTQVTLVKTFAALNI
Method in brief: as §1

UniProt Q8TE49 = target: T2, UniProt Q8TE49
T2 sequence (whole entry): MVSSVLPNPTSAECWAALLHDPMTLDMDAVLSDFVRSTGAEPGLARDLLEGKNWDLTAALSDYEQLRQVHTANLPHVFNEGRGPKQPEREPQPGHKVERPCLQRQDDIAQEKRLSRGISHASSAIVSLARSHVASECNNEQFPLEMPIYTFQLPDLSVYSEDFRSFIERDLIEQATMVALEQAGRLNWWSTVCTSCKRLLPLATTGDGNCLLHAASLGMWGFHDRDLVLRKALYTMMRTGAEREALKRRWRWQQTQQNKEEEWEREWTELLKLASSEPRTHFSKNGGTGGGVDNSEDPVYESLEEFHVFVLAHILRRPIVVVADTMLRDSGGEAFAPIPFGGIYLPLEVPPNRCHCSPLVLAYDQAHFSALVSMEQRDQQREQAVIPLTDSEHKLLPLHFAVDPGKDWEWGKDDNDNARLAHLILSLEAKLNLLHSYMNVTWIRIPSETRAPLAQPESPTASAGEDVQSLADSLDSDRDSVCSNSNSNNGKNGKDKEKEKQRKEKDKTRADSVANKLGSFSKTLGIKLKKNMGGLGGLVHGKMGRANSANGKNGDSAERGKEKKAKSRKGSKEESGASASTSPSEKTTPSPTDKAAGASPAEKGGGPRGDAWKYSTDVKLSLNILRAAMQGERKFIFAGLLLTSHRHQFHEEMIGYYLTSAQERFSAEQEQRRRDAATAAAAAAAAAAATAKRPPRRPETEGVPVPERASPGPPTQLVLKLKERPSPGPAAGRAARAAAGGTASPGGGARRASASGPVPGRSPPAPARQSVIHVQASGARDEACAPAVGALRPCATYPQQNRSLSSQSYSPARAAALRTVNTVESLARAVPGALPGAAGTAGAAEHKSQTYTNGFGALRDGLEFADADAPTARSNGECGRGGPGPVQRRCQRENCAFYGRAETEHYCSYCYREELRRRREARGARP
Method in brief: as §1

UniProt Q9P2H5 = target: T3, UniProt Q9P2H5
T3 sequence (whole entry): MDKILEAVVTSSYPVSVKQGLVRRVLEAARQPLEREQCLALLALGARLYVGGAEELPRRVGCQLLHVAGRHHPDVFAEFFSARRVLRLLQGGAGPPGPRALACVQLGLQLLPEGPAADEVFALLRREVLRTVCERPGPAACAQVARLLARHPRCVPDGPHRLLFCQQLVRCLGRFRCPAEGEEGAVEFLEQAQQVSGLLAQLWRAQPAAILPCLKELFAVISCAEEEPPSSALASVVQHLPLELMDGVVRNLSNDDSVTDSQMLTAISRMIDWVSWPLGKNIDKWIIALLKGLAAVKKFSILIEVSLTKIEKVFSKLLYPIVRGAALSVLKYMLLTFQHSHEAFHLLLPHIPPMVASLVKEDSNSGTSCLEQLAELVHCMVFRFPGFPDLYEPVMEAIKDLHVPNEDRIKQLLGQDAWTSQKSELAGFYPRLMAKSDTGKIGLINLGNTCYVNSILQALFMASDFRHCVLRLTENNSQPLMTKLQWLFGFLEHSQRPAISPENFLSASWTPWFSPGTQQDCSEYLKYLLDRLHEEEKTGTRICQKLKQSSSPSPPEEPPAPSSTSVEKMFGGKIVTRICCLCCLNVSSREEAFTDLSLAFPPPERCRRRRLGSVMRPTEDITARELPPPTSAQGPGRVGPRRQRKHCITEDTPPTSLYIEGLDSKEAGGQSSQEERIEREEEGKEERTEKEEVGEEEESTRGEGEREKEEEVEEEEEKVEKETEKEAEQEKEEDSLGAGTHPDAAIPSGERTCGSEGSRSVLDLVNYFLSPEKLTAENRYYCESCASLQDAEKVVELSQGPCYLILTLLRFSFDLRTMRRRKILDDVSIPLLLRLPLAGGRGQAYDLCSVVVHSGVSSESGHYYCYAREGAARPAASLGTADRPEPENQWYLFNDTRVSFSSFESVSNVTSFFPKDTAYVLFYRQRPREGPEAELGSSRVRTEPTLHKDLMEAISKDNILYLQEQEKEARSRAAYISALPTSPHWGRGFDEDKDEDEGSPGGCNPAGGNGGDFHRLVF
Method in brief: as §1

UniProt Q9UGI0 = target: T4, UniProt Q9UGI0
T4 sequence (whole entry): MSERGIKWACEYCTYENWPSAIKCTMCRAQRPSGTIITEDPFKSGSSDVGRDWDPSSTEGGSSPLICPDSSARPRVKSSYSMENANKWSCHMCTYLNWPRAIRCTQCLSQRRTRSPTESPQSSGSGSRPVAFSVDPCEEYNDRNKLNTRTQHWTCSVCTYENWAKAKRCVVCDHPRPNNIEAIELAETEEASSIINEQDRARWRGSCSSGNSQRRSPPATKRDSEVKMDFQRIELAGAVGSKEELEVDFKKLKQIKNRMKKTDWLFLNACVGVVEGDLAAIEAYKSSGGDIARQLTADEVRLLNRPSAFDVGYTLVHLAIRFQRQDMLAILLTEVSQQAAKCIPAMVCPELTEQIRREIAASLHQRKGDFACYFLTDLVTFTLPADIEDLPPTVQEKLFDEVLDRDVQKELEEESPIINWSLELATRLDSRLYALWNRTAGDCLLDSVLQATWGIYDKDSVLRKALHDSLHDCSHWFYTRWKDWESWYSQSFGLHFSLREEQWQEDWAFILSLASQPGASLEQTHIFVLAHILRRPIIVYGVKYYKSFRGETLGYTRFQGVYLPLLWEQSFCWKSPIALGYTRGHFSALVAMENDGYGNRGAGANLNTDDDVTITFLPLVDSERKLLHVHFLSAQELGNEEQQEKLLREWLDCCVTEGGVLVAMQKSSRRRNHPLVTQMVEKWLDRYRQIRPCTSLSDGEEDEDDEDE
Method in brief: as §1

YOD1 = target: T5, YOD1 (UniProt Q5VVQ6)
T5 sequence (whole entry): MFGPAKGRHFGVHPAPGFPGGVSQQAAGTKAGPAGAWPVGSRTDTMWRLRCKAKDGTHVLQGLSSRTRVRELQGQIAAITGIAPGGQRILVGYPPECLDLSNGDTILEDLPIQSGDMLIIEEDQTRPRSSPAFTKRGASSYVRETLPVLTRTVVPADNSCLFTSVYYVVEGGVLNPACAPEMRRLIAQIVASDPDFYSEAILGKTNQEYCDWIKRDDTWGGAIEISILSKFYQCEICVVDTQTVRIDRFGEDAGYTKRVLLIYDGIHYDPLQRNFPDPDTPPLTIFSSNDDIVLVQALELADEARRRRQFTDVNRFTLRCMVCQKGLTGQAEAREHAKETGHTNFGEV
Method in brief: as §1

Measured: log2 ratio of Biotin-Ahx-Ub-VS probe labelling

Sequence of UniProt O00507 (O00507 whole entry, the tested form may be a part): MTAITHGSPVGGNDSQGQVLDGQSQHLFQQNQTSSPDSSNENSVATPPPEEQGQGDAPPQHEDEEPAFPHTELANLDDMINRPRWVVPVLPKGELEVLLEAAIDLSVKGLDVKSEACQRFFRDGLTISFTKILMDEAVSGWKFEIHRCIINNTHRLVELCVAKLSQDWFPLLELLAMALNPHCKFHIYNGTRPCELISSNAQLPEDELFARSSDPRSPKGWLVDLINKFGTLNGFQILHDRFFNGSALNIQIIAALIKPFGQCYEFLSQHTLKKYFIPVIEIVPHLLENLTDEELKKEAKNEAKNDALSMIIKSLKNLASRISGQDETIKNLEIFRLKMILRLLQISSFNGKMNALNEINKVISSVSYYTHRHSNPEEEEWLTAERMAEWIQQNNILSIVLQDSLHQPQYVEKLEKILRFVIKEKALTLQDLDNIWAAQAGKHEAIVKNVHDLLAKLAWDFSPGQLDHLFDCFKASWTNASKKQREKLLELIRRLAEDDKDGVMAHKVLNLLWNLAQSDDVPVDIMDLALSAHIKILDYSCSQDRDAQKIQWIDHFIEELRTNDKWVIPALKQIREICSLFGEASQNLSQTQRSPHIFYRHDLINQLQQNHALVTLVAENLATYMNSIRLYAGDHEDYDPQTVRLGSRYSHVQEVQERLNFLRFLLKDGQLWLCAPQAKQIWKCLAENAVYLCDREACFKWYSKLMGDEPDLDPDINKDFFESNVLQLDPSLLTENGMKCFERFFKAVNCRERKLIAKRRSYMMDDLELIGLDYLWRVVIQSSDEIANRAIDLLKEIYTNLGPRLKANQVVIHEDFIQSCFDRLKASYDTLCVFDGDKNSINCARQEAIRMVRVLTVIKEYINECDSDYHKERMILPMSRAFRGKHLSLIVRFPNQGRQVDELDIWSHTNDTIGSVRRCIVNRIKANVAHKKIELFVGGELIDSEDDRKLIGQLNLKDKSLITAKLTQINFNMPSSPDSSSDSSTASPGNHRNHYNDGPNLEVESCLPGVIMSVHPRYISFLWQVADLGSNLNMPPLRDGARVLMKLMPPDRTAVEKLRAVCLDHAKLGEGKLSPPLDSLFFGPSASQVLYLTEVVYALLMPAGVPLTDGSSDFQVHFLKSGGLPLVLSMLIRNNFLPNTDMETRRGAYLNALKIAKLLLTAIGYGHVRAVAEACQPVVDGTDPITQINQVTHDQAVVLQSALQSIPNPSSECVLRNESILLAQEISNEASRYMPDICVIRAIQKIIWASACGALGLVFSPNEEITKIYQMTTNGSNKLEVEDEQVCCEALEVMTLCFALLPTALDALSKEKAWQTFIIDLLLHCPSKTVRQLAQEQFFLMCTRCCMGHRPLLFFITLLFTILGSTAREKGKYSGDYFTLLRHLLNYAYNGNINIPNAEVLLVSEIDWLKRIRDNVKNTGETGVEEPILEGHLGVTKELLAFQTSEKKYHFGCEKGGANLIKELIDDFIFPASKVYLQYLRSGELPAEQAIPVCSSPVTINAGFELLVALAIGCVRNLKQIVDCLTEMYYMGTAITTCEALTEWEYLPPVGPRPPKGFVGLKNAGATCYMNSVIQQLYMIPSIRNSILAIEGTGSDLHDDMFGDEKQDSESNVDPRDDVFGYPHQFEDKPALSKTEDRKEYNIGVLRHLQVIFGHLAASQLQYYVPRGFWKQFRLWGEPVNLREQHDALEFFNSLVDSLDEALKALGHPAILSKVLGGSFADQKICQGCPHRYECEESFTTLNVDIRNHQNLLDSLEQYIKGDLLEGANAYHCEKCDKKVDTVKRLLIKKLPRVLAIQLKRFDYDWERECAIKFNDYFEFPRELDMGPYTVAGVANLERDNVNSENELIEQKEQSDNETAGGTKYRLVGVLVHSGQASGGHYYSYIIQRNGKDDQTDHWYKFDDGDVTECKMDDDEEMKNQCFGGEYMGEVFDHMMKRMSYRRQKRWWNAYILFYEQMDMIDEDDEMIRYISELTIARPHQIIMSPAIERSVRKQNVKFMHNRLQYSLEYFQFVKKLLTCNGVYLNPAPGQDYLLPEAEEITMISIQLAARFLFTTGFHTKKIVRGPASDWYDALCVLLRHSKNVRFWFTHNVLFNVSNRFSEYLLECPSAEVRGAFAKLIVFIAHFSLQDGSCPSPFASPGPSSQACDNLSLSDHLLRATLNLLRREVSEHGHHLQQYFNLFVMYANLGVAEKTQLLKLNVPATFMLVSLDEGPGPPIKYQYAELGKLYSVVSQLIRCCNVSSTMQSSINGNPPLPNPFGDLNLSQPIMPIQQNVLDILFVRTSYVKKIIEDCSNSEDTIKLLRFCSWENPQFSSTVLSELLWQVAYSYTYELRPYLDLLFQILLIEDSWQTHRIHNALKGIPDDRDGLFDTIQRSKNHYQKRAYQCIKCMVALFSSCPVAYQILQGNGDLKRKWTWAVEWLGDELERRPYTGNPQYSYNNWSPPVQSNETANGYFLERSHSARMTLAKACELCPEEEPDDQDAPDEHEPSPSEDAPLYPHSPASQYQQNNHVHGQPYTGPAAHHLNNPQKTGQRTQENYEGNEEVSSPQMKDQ

Cc1nc(-c2cccc(NC(=O)CCl)c2)cs1
inactive: UniProt O00507 -0.692 | UniProt P51784 -0.269 | UniProt Q5T2D3 -0.317 | UniProt Q8TE49 -0.655 | UniProt Q9P2H5 -0.193 | YOD1 -0.369
active: UniProt Q9UGI0 -1.43

C[C@H]1CN(C(=O)CCl)CCN1C(=O)c1cnn(C)c1.Cl
inactive: UniProt O00507 0.326 | UniProt P51784 0.00812 | UniProt Q5T2D3 -0.292 | UniProt Q8TE49 -0.57 | UniProt Q9P2H5 -0.408 | UniProt Q9UGI0 0.189 | YOD1 0.0183

O=C(CCl)NCCc1cccc2ccccc12
inactive: UniProt O00507 0.608 | UniProt P51784 0.159 | UniProt Q5T2D3 -0.0259 | UniProt Q8TE49 -0.28 | UniProt Q9P2H5 0.0801 | UniProt Q9UGI0 0.238 | YOD1 0.263

CNC(=O)C1CCN(C(=O)CCl)CC1
inactive: UniProt O00507 -0.581 | UniProt P51784 0.091 | UniProt Q5T2D3 0.0899 | UniProt Q8TE49 -0.129 | UniProt Q9P2H5 0.179 | UniProt Q9UGI0 0.0343 | YOD1 -0.239

O=C(CCl)N1CCc2sccc2C1
inactive: UniProt O00507 -0.0149 | UniProt P51784 -0.207 | UniProt Q5T2D3 -0.075 | UniProt Q9P2H5 -0.371 | YOD1 -0.00804
active: UniProt Q8TE49 -1.18 | UniProt Q9UGI0 -1.9

Cc1cc(NC(=O)CCl)n(-c2ccccc2)n1
inactive: UniProt O00507 0.159 | UniProt P51784 -0.0134 | UniProt Q5T2D3 0.000838 | UniProt Q8TE49 -0.548 | UniProt Q9P2H5 -0.36 | UniProt Q9UGI0 -0.672 | YOD1 0.179

Cc1n[nH]c(=O)c2c(NC(=O)CCl)oc(C)c12
inactive: UniProt O00507 0.347 | UniProt P51784 0.0686 | UniProt Q5T2D3 -0.674 | UniProt Q8TE49 -0.575 | UniProt Q9P2H5 -0.144 | UniProt Q9UGI0 0.264 | YOD1 0.238

N#Cc1ccc(Cl)cc1NC(=O)CCl
inactive: UniProt O00507 -0.451 | UniProt P51784 0.0676 | UniProt Q5T2D3 -0.0728 | UniProt Q8TE49 -0.577 | UniProt Q9P2H5 0.0403 | UniProt Q9UGI0 -0.441 | YOD1 0.0565

C#Cc1cccc(NC(=O)CCl)c1
active: UniProt Q9UGI0 -1.01
inactive: UniProt O00507 0.0122 | UniProt P51784 -0.102 | UniProt Q5T2D3 -0.121 | UniProt Q8TE49 -0.872 | UniProt Q9P2H5 -0.252 | YOD1 0.0347

O=C(CCl)NC1CCCCNC1=O (stereo not given)
inactive: UniProt O00507 -0.323 | UniProt P51784 -0.117 | UniProt Q5T2D3 -0.329 | UniProt Q8TE49 -0.574 | UniProt Q9P2H5 -0.277 | UniProt Q9UGI0 -0.309 | YOD1 -0.218

From the supplement of paper PMC11732987, “Enantioselective OTUD7B fragment discovery through chemoproteomics screening and high-throughput optimisation” (Communications Chemistry, 2025)
